# Records with an inconclusive call do not appear. Values without a mark were called inactive. Activity calls are given as the source filed them. Unless noted, calls come from the whole dose curve; as a rule, active = well fitted curve in the direction sought with a large enough effect; inconclusive = small, poorly fitted or top-dose-only effect, or another doubt; inactive = no such curve, though single readings can be large; an effect the other way counts as inactive or inconclusive.
# Assay: S16 Schwann cell viability assay (CellTiter-Glo assay) (AID 624031);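 note: cellular ATP luminescence as a viability measure; plate controls were DMSO-treated cells for no effect and cell-free wells for full effect; nearly all actives have a fitted effect of over 70% in size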
# Settings: S16 rat Schwann cells viability, 24 h; series mostly up to 57.5 µM; activity change, negative = cytotoxicity: at the top concentration
# Outline: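 Native S16 rat Schwann cells in DMEM/10% FBS without phenol red were incubated overnight, then exposed to compounds for 24 h at 37 °C/5% CO2. Viability was read as ATP luminescence (CellTiter-Glo), normalized to no-cell wells and DMSO (0%).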
row,Compound,"activity change, negative = cytotoxicity"
1,CCOP(=S)(OCC)Oc1ccc2c(C)c(Cl)c(=O)oc2c1,-16%
2,CC(C)c1cccc(C(C)C)c1O,1.29%
3,O=C1c2ccccc2C(=O)c2ccccc21,4.97%
4,C[C@]12CCC(=O)C=C1CC[C@@H]1[C@@H]2CC[C@]2(C)C(=O)CC[C@@H]12,-16%
5,Nc1ccccc1C(=O)O,7.31%
6,Oc1ccc(Cl)cc1,2.31%
7,Nc1ccc([As](=O)(O)O)cc1,-9.66%
8,O=C(O)CCCc1ccc(N(CCCl)CCCl)cc1,-1.34%

# Assay: S16 Schwann cell PMP22 intronic element firefly luciferase assay (AID 624032); note: nearly all actives have a fitted effect of over 30% in size; note: potency is the fitted concentration of half-maximal effect;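 for activity change, negative = inhibition: plate controls were DMSO for no effect and PTC124 positive control mean for full effect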
# Settings: S16 rat Schwann cells, PMP22 element FLuc, 24 h; series mostly up to 57.5 µM; activity change, negative = inhibition: at the top concentration
# Outline: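 Rat S16 Schwann cells stably carrying a PMP22 intronic element-driven Fluc reporter were seeded overnight, then exposed to compounds for 24 h at 37 °C. Luminescence was normalized to PTC124 (positive control) and DMSO (0% activity).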
Compound,Potency,"activity change, negative = inhibition"
CCOP(=S)(OCC)Oc1ccc2c(C)c(Cl)c(=O)oc2c1,8.09 µM (active),
Cn1c(=O)c2[nH]cnc2n(C)c1=O,,2.72%
CC(C)c1cccc(C(C)C)c1O,,13.2%
O=C1c2ccccc2C(=O)c2ccccc21,,39.7%
C=CCc1ccc(O)c(OC)c1,,19.1%
CN=C(NC#N)NCCSCc1nc[nH]c1C,,23.2%
O=C1c2ccccc2C(=O)C1C(=O)C(c1ccccc1)c1ccccc1,,-12.7%
C[C@]12CCC(=O)C=C1CC[C@@H]1[C@@H]2CC[C@]2(C)C(=O)CC[C@@H]12,,-2.73%
Oc1ccc(Cl)cc1,,-11.1%
Nc1ccc([As](=O)(O)O)cc1,,-2.29%

# Assay: S16 Schwann cell PMP22 intronic element beta-lactamase assay (AID 624044; calls by dose curve;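 note: 0% = DMSO and -100% = potassium clavulanate positive control; nearly all actives have a fitted effect of over 15% in size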)
# Settings: S16 rat Schwann cells, PMP22 element beta-lactamase FRET, 24 h; series mostly up to 38.3 µM; ratio activity, negative = inhibition: at the top concentration
# Outline: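 Beta-lactamase reporter under a PMP22 intronic regulatory element in stable S16 rat Schwann cells; 24 h compound exposure. 460 nm blue signal normalized between DMSO (0%) and potassium clavulanate, with 535 nm FRET tracking viability; curves classed by r2 and response.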
row,Compound,"ratio activity, negative = inhibition"
1,CCOP(=S)(OCC)Oc1ccc2c(C)c(Cl)c(=O)oc2c1,-9.56%
2,CC(C)c1cccc(C(C)C)c1O,-8.79%
3,O=C1c2ccccc2C(=O)C1C(=O)C(c1ccccc1)c1ccccc1,-7.28%
4,C[C@]12CCC(=O)C=C1CC[C@@H]1[C@@H]2CC[C@]2(C)C(=O)CC[C@@H]12,-1.27%
5,Nc1ccc([As](=O)(O)O)cc1,-5.25%

# Source: PubChem BioAssay (NCATS)
